Screen size: about 5,500 compounds; about 2,000 (36%) were called active. About 18% were inconclusive and are not listed. Cut-off read from the data, not from the text of the source: active = normalized growth mostly below about 0.91 (no sharp cut-off); inconclusive = no clear call, values can overlap the other calls; inactive = mostly above about 0.92. The list shows a part of the results.
Assay: chemical genetic growth profiling, strain panel (AID 1159580);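 note: tested at 20 µM; growth read once vehicle control cultures reached saturation at 30 °C; 1 = growth at the plate median or of vehicle wells; lower values mean less growth of the strain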
Conditions: S. cerevisiae deletion strains, growth OD

Measured: normalized growth

Cc1ccc2c(Cl)cc(Cl)c(O)c2n1
inactive: locus YAL021C, strain ccr4, active compounds read low 0.998 | locus YAL026C, strain drs2, active compounds read low 1.02 | locus YAL030W, strain snc1, active compounds read low 1.01 | locus YBL061C, strain skt5, active compounds read low 1.02 | locus YBR009C, strain hhf1, active compounds read low 1.02 | locus YBR023C, strain chs3, active compounds read low 1.02 | locus YBR171W, strain sec66, active compounds read low 1.04 | locus YBR231C, strain swc5, active compounds read low 1.03 | locus YBR279W, strain paf1, active compounds read low 1.02 | locus YCL011C, strain gbp2, active compounds read low 1.01 | locus YCL016C, strain dcc1, active compounds read low 1.02 | locus YCL069W, strain vba3, active compounds read low 1.01 | locus YCR088W, strain abp1, active compounds read low 1.02 | locus YDL005C, strain med2, active compounds read low 1.02 | locus YDL040C, strain nat1, active compounds read low 1.02 | locus YDR001C, strain nth1, active compounds read low 1.02 | locus YDR069C, strain doa4, active compounds read low 1.03 | locus YDR137W, strain rgp1, active compounds read low 1.06 | locus YDR159W, strain sac3, active compounds read low 1.02 | locus YDR195W, strain ref2 0.987 | locus YDR297W, strain sur2, active compounds read low 1.02 | locus YDR334W, strain swr1, active compounds read low 1.02 | locus YDR335W, strain msn5, active compounds read low 1.01 | locus YDR392W, strain spt3, active compounds read low 1.02 | locus YEL003W, strain gim4, active compounds read low 1.01 | locus YEL037C, strain rad23, active compounds read low 1.02 | locus YEL061C, strain CIN8 (second series), active compounds read low 1.01 | locus YER015W, strain faa2, active compounds read low 1.01 | locus YER016W, strain bim1, active compounds read low 1.02 | locus YER111C, strain swi4, active compounds read low 1.02 | locus YER155C, strain BEM2 (second series), active compounds read low 1.02 | locus YFR010W, strain ubp6, active compounds read low 1.01 | locus YGL167C, strain pmr1, active compounds read low 1.03 | locus YGL173C, strain kem1, active compounds read low 1.02 | locus YGL227W, strain vid30, active compounds read low 1.05 | locus YGL240W, strain doc1, active compounds read low 1.02 | locus YGL253W, strain hxk2, active compounds read low 1.01 | locus YHR013C, strain ard1, active compounds read low 1.04 | locus YHR027C, strain rpn1, active compounds read low 1.02 | locus YHR142W, strain chs7, active compounds read low 1.03 | locus YJL092W, strain hpr5, active compounds read low 1.02 | locus YJL095W, strain BCK1 (second series), active compounds read low 1.04 | locus YJL115W, strain asf1, active compounds read low 1.03 | locus YJL129C, strain trk1, active compounds read low 1.02 | locus YJL154C, strain vps35, active compounds read low 1.02 | locus YJL164C, strain tpk1, active compounds read low 1.02 | locus YJL166W, strain qcr8, active compounds read low 1.04 | locus YJL187C, strain SWE1, active compounds read low 0.999 | locus YKL160W, strain elf1, active compounds read low 1.02 | locus YKR026C, strain gcn3, active compounds read low 1.02 | locus YKR091W, strain srl3, active compounds read low 1.02 | locus YLL001W, strain dnm1, active compounds read low 1.02 | locus YLL026W, active compounds read low 0.999 | locus YLL041C, strain sdh2, active compounds read low 1.03 | locus YLR027C, strain aat2, active compounds read low 1.02 | locus YLR221C, strain rsa3, active compounds read low 1.01 | locus YLR258W, strain gsy2, active compounds read low 1.02 | locus YLR262C, strain YPT6 (second series), active compounds read low 1 | locus YLR320W, strain mms22, active compounds read low 1.03 | locus YLR342W, strain FKS1, active compounds read low 1.05 | locus YLR357W, strain rsc2, active compounds read low 1.04 | locus YLR370C, strain arc18, active compounds read low 1.02 | locus YLR384C, strain iki3, active compounds read low 1.03 | locus YML120C, strain ndi1, active compounds read low 1 | locus YMR058W, strain fet3, active compounds read low 1.01 | locus YMR125W, strain sto1, active compounds read low 1.02 | locus YMR129W, active compounds read low 1.01 | locus YMR205C, strain PFK2, active compounds read low 1.02 | locus YMR231W, strain pep5, active compounds read low 1.02 | locus YNL071W, strain lat1, active compounds read low 1.01 | locus YNL209W, strain ssb2, active compounds read low 1.01 | locus YNL248C, strain rpa49, active compounds read low 1.01 | locus YNL322C, strain KRE1 (second series), active compounds read low 1.03 | locus YNR049C, strain mso1, active compounds read low 1.03 | locus YOR001W, strain rrp6, active compounds read low 1.02 | locus YOR070C, strain gyp1, active compounds read low 1.03 | locus YOR080W, strain dia2, active compounds read low 1.02 | locus YOR083W, strain WHI5, active compounds read low 1.03 | locus YOR106W, strain vam3, active compounds read low 1.01 | locus YOR265W, strain rbl2, active compounds read low 1.01 | locus YOR270C, strain vph1, active compounds read low 1.02 | locus YOR290C, strain snf2, active compounds read low 1.03 | locus YPL051W, strain arl3, active compounds read low 1.01 | locus YPL078C, strain atp4, active compounds read low 1.01 | locus YPL106C, strain sse1, active compounds read low 1 | locus YPL240C, strain hsp82, active compounds read low 1.01

From PubChem BioAssay AID1159580 (chemical genetic matrix, 2015)
